Consider 18 molecules from PubChem BioAssay (NCATS).

Results filed as inconclusive are left out. Where a call stands in place of a potency, no number is given. Activity calls are given as the source filed them. Calls follow the shape of the dose curve; as a rule, active = well fitted inhibition curve with a large enough effect; inconclusive = small, poorly fitted or top-dose-only effect; inactive = no such curve, though single readings can be large or run the other way.

The target in the assay is Retinaldehyde dehydrogenase 3 (Homo sapiens) (UniProt P47895). In words: qHTS for Inhibitors of the Aldehyde Dehydrogenase Family (ALDH1A3) Primary screen (AID 2061315). The following applies: ALDH inhibition qHTS; series mostly up to 56 µM. A general note: In qHTS, concentration-response curves come from the screen itself.
Turning to `O=c1c2ccccc2nc2sc(NCc3ccccc3)nn12`, the Potency entry was “inactive”.
In the case of `O=C(Nc1ncnc2c1C(c1ccccc1)c1c(ccc3ccccc13)O2)c1ccccc1` (stereo not drawn) it was “inactive”; in that of `Cc1cc(NS(=O)(=O)c2ccc(NS(=O)(=O)Cc3ccc(Cl)c(Cl)c3)cc2)no1`, “inactive”.
In the case of `CCn1cnc2c(Nc3ccc(Cc4cccnc4)cc3)nc(C#N)nc21`, the Potency entry was “inactive”.
In the case of `CCCC1CCN(C(=O)COC(=O)c2ccc(S(C)(=O)=O)c([N+](=O)[O-])c2)CC1` it was “inactive”; in that of `CCCCOc1ccc(S(=O)(=O)n2c(C)nc3ccccc32)cc1`, “inactive”; in that of `O=C(O)c1ccc(-c2ccc(NC(=O)c3cccs3)cn2)cc1`, “inactive”.
Next, `CCOC(=O)c1ccc(-c2ccc3ncnc(N(C)Cc4ccc(C)o4)c3c2)o1`: “inactive”.
In the case of `N#Cc1nc(-c2cccc3ccccc23)oc1Nc1ccccc1` it was “inactive”; in that of `NC(=O)C1CCN(c2nc(-c3cccc4sc5ccccc5c34)cs2)CC1`, “inactive”.
For `Cc1ccnc(NC(=S)N2CCN(c3ccc(F)cc3)CC2)c1`, the Potency result was “inactive”.
In the case of `O=c1c2ccccc2nc2sc(NCc3ccc(Sc4ccccc4)cc3)nn12` it was “inactive”; in that of `O=C(NC1CCCc2c1cnn2CCO)c1ccccn1` (stereo not drawn), “inactive”; in that of `COc1ccc2c(=O)n3nc(Nc4ccc5c(c4)CCC5)sc3nc2c1`, “inactive”.
`CC(C)(C)OC(=O)N1CCN(c2ccc(NCc3cc(-c4ccc(C#N)cc4)co3)cc2)CC1`: the Potency result is “inactive”.
As for `CCN(Cc1cccs1)c1ncnc2ccc(-c3ccc4c(c3)OCO4)cc12`, the Potency result is “inactive”.
Consider `Cc1ccc(CNc2ncnc3ccc(-c4ccc5c(c4)OCO5)cc23)s1`, for which the Potency result was “inactive”.
For the molecule `Cc1cc(C=CC#N)cc(C)c1Nc1nc(Nc2ccc3scnc3c2)c2[nH]cnc2n1`, the Potency entry is “inactive”.
